From PubChem
Mito fusion act = inhibitors of mitochondrial division or activators of mitochondrial fusion; S. cerevisiae fusion-defective mutant growth rescue, CellTiterGlo 48 h; Potency, µM (series often up to 46.1 µM), for inactives: at the highest dose growth rescue (activation), hits mostly activators; 0.23% of 320,000 active; AID 485298; further: % of control where 0% means no effect; nearly all actives have a fitted effect of over 45% in size
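Luminescent cell viability in 1536-well qHTS format served as the measure of rescued growth in ts fusion-mutant S. cerevisiae cultured on non-fermentable YPEG for 48 hours at 37C.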
AT treatment = candidate therapy for ataxia-telangiectasia | 0.19% of 320,000 active | Potency, µM (doses to about 57.5 µM), without a hit: at the highest dose activation, most hits filed as activators | F2112 A-T fibroblasts, KAP-1 phosphorylation AlphaLISA; neocarzinostatin DNA damage 30 min before lysis; further: % of control where 0% means no effect; nearly all actives have a fitted effect of over 45% in size
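ATM-like activity read as KAP-1 phosphorylation via AlphaLISA donor/acceptor antibody pairs after lysis and 6 hr at 25C. Cells were ATM-null patient fibroblasts (F2112, hTERT), dosed 60 min, then exposed to the DSB inducer NCS for 30 min.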
Integrin act MD = activators of alpha7 integrin expression for muscular dystrophy. alpha7betagal myoblasts, beta-gal FDG fluorescence, 48 h. Potency, µM (titrated, usually from 38.3 µM), for inactives: top-dose activation, most hits filed as activators. 0.064% of 350,000 active;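 further: 100% = response of the positive control SU9516; nearly all actives have a fitted effect of over 60% in size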
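alpha7betagal+/- myoblasts (passage 13, 250/well) treated 48 h at 37C with compounds at 1:260 dilution of DMSO stock. Lysed, then beta-galactosidase activity read as FDG fluorescence (ex 480/em 540) after 30 min, with pre-read for autofluorescence.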
MCF10A rereplic = DNA re-replication induction in MCF 10a cells; MCF 10A DNA re-replication, Hoechst nuclear intensity, 48 h; Potency, µM (top dose mostly 46.1 µM), without a hit: top-dose activity, positive = re-replication, most hits filed as activators; 2.9% of 350,000 active; further: % of control where 0% means no effect; nearly all actives have a fitted effect of over 50% in size
SW480 rereplic = DNA re-replication induction in SW480 cells; SW480 DNA re-replication, Hoechst DNA content imaging, 48 h; Potency, µM (doses to about 46.1 µM), for inactives: at the highest dose re-replication activation, usual class: activators; 1.8% of 340,000 active; further: % of control where 0% means no effect; nearly all actives have a fitted effect of over 55% in size
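Hoechst fluorescence of nuclei (405 nm excitation, 500-530 nm emission) measured by plate-scanning imager after 48 hr compound exposure at 37 C; re-replication scored as increased number of nuclei with elevated intensity.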
* = called active by the depositor; ? = inconclusive; nt = no result shown; [ ] = another dose, or the depositor's remark. Sampled rows, rich in hits. Any-hit rate of the full collection: about 4.2%. The call rests on the fitted dose curve; in most records, active means well fitted activation curve with a large enough effect; inconclusive means small, poorly fitted or top-dose-only effect; inactive means no such curve, though single readings can be large or run the other way. Potency means the concentration at half of the fitted maximal effect.

SMILES | Mito fusion act | AT treatment | Integrin act MD | MCF10A rereplic | SW480 rereplic
COC(=O)c1ccc(N2CCCCC2)c(NS(=O)(=O)c2ccc(C)cc2)c1 | 3% | 2% | -21% | -4% | -1%
N#CCC(=O)N/N=C\c1ccccc1OC/C=C/c1ccccc1 | -4% | -7% | -30% | 183% | 16µM*
O=C1CCC(c2ccccc2)c2ccccc21 (stereo not given) | nt | nt | 8% | -4% | -8%
CC(C)P(=O)(c1cccc(C(=O)O)c1)C(C)C | -4% | 3% | 5% | -4% | ?
Cc1ccc2c(c1C)-c1c(ccc(C)c1C)C(=O)C2=O | nt | nt | -58% | 4.1µM* | 3.3µM*
NC(=S)NN=Cc1nccc2ccccc12 | nt | nt | -24% | ? | 2.9µM*
N#Cc1c(N)nc2c(c1-c1cccs1)CCCC2 | 9% | 0% | -12% | 28% | -1%
O=[N+]([O-])c1cc(CN2CCOCC2)c2cccnc2c1O | 18% | 2% | -31% | 11% | ?
CCOc1ccccc1C(=O)NCC(=O)N(C)CC(=O)Nc1ccc(N2CCOCC2)cc1 | nt | nt | 14% | nt | nt
CC(=O)c1nn(-c2cccc(Br)c2)cc1C(=O)c1ccccc1 | -4% | 1% | 0% | ? | -7%
COc1cccc(/C=N/NC(=O)c2cc(-c3ccccn3)nc3ccccc23)c1O | 0% | -6% | -22% | -3% | 1.6µM*
C/C(=N/NC(=O)c1ccco1)c1ccc(Br)s1 | 2% | 1% | 4% | -21% | -13%
CC(=O)c1sc(NC(=O)CCS(=O)(=O)c2ccc(Cl)cc2)nc1C | 9% | 6% | -54% | 7.3µM* | ?
CC(=O)N(C)c1ccc(OCC(O)Cn2c3ccc(Cl)cc3c3cc(Cl)ccc32)cc1 (stereo not given) | -14% | -9% | -75% | ? | ?
O=C(NNc1nc(-c2ccc(Br)cc2)cs1)c1ccco1 | -3% | -14% | -3% | 2.6µM* | ?
COc1ccc(NS(=O)(=O)c2ccc3c(c2)CCC(=O)N3)cc1O | -4% | 0% | 14% | 3% | -419%
O=C1NC2(CCN(Cc3ccccc3)CC2)Oc2ccccc21 | 12% | 4% | 3% | 2% | 3%
Cc1nc(Nc2nc(CSc3nc4ccccc4[nH]3)cc(=O)[nH]2)nc2ccccc12 | -2% | 1% | -24% | 12µM* | ?
c1ccc(CCNc2nc(-c3ccncc3)nc3ccccc23)cc1 | -4% | -19% | -53% | ? | 21µM*
N=C1N(c2ccccc2)C(=S)C(=Nc2ccccc2)N1c1ccccc1 | nt | nt | -26% | 18µM* | ?
CCn1c(C(=O)N2CCc3ccccc3C2)cc2oc3ccccc3c21 | 16% | 7% | 8% | 16µM* | 1%
N#Cc1ccc(C#Cc2ccc3oc4ccccc4c(=O)c3c2)cc1 | nt | 3% | 15% | 19% | -4%
CCOc1ccc(-c2nc(CSCC(=O)NCc3ccco3)c(C)o2)cc1 | 15% | nt | -30% | -3% | -3%
CCN(CC)CCNC(=O)C(Cl)=C1C(Cl)=C(Cl)C(Cl)=C1Cl | nt | nt | -55% | 10µM* | 12µM*
Oc1ccccc1C=NNC(=S)NN=Cc1ccccc1O | nt | nt | -35% | 18µM* | 3.7µM*
SMILES | Mito fusion act | AT treatment | Integrin act MD | MCF10A rereplic | SW480 rereplic
CC(NCc1ccc(OCc2ccc(Cl)cc2)cc1)C(O)c1ccccc1 (stereo not given) | -2% | 3% | -77% | 18µM* | ?
Cc1cc(=O)oc2cc(OCC(=O)N3c4ccccc4CC3C)ccc12 (stereo not given) | 8% | -2% | -28% | 2.5µM* | 1.6µM*
CCCCCCSc1cccc(-c2nc3ccc(C)cn3c2NCc2ccccc2)c1 | 9% | ? | -1% | ? | -7%
COC(=O)Cn1cnc2c(cnn2-c2ccc(C)cc2)c1=O | -2% | 14% | 0% | -4% | -2%
C#CCOCCOCCOCCNc1nc(N2CCN(C(=O)CCCCCCCCCCNC(=O)[C@H](CCCCN)n3cc(C[C@@H](C)CC)nn3)CC2)nc(N2CCN(C(=O)CCCCCCCCCCNC(=O)[C@@H]([C@H](C)O)n3cc(C)nn3)CC2)n1 | -5% | 10% | -41% | 12µM* | 20%[9.22 µM]
COc1ccc(/C=C/C(=O)c2ccc(O)cc2)cc1 | 2% | 1% | -18% | ? | ?
COc1ccc(NS(=O)(=O)c2ccc(S(=O)(=O)N3CCCC3)cc2)cc1Cl | 0% | -5% | -4% | 9% | 5%
CCS(=O)(=O)N1CCN(C(=O)c2ccco2)CC1 | -5% | 2% | 8% | 8.2µM* | 17%
NC[C@@H]1O[C@H](c2ccccc2)Cc2c1ccc(O)c2O | 16µM* | nt | nt | nt | nt
CCNc1nc(Oc2ccc(Cl)cc2Cl)cc(C(F)(F)F)n1 | -3% | 32µM* | 15% | ? | -6%
O=C1c2ccccc2OC2(C=Cc3ccccc3O2)N1Cc1ccccc1 (stereo not given) | 19% | 4% | 0% | 13µM* | ?
Cc1ccc(NC(=O)c2ccccc2)cc1C | 4% | -2% | 37% | 1% | 1%
COc1ccc(-n2c(CCc3ccccc3)nnc2SCC(=O)c2ccccc2)cc1 | 8% | 10% | 13% | ? | 3%
O=C1[C@H]2[C@@H](c3ccc(C(F)(F)F)cc3)N[C@]3(CCCN(Cc4ccco4)C3=O)[C@H]2C(=O)N1Cc1ccccc1 | nt | nt | 6% | nt | nt
CN(C)S(=O)(=O)c1ccc2c(c1)C(=O)c1cc(S(=O)(=O)N(C)C)ccc1CC2 | -8% | 8% | nt | 21% | -2%
CC1CCCC(C)N1CCCNC(=O)Cn1ncc2c3ccccc3n(C)c2c1=O (stereo not given) | 1% | 7.1µM* | 0% | 2% | -1%
Cn1ccc2cc(-c3ccc4ncnc(NCc5cccs5)c4c3)ccc21 | -12% | -3% | nt | 12µM* | ?
NC(=S)N/N=C/c1ccc(-n2nncc2-c2ccc(Cl)cc2)cc1 | 22µM* | 14% | 6% | ? | ?
Cc1[nH]c2ccccc2c1C=NNC(=O)c1cc(-c2cccnc2)nc2ccccc12 | nt | 9% | 7% | ? | -15%
Cn1c(=O)[nH]c(=O)c2c1nc(Br)n2CCCSc1nc2ccccc2o1 | 13% | -3% | -3%[7.66 µM] | 13µM* | 7.3µM*
Cc1cnn(CCC(=O)NNC(=S)Nc2ccccc2)c1 | -2% | 4% | 10% | -19% | ?
CCCOc1ccc(-c2nn(-c3ccccc3)cc2/C=C2\SC(N)=NC2=O)cc1 | 0% | -1% | -2% | 4.6µM* | ?
